# According to ChEMBL document CHEMBL4513216, “Probing the Open Global Health Chemical Diversity Library for Multistage-Active Starting Points for Next-Generation Antimalarials” (ACS Infect Dis, 2020):
# Out of some 69,000 compounds screened, about 8,600 (12%) showed an effect of 50% or more. This is one part of a sample in which strong results are shown more often than they occur.
# Tested on: Plasmodium berghei
# Test: Screen against P. berghei liver stage (PbLuc), transformed with Luciferase, at 10uM
# Format: functional, HepG2
# Conditions: tested at 10 uM
row,Compound,INHIBITION
1,CCOCCCNC(=O)c1nn(CC)cc1Br,1.86%
2,CC1CN(CC(=O)NC(=O)NCc2ccccc2)CCO1 (stereo not given),5.53%
3,COc1ccc(C(=O)Nc2n[nH]c(C3CCCO3)n2)cc1 (stereo not given),32.3%
4,NC(=O)CCC1CCCN(c2ccnc3cc(F)ccc23)C1 (stereo not given),79.3%
5,c1cncc(CN2CCC3(CCCN(c4nncs4)C3)C2)c1 (stereo not given),-11.6%
6,COc1cccc(-n2cc(-c3ccnc(N[C@@H](CO)C(C)C)n3)cn2)c1,-95.7%
7,COCC(=O)N1CCC(O)(CN2CCN(c3ccccc3)CC2)C1 (stereo not given),39.7%
8,COCC1CN(C(=O)Cc2ccccn2)Cc2ncnn2C1 (stereo not given),64.9%
9,c1csc(CN2CCOCC3(CCN(C4CCOCC4)C3)C2)n1 (stereo not given),63.1%
10,O=C(NC1CC1)[C@@H]1CCO[C@@H]2CCN(CC3CCC3)C[C@@H]21,91%
11,COCC(c1cccc(C(F)(F)F)c1)N(C)C(=O)c1ccco1 (stereo not given),48.45%
12,CCOc1ccc(N(CC(=O)c2ccccc2)C2=NCCCCC2)cc1,68.7%
13,O=C1CCC2(CCNCC2)CN1Cc1nnc2ccccn12,42.1%
14,COc1cc(CNCc2ccnc(N3CCOCC3)c2)cc(OC)c1,19.2%
15,Cc1nnc([C@@H]2CC[C@@H]3[C@@H](CCN3C3CCC3)O2)o1,23.3%
16,Cc1ncnc2c1CCN(Cc1cccs1)CC2,-33%
17,CCc1nc(C)c(CN2CCOC(CCCC(C)C)C2)[nH]1 (stereo not given),68.9%
18,C1CC(CO[C@@H]2CC[C@H]3[C@H]2OCCN3CC2CCOCC2)CCO1,7.31%
19,CN(C)CCN(Cc1ccccn1)Cc1ccnn1C1CCCCO1 (stereo not given),18.3%
20,CCS(=O)(=O)N1CCC2(CCCN(Cc3ccc(F)c(F)c3)C2=O)C1 (stereo not given),39.4%
21,Cc1ncnc2c1CCN(CC1CCOC1)CC2 (stereo not given),18.3%
22,CC(Cn1cccn1)NC(=O)c1ccsc1 (stereo not given),15.7%
23,Cc1cc(N2CCC(O)(C(=O)O)CC2)nc2ccccc12,32.2%
24,CCOC(=O)c1sc2ccsc2c1CNC(=O)CCOC,61.6%
25,CCOCC(O)CN1CCN(C(=O)Cc2ccccc2Cl)CC1 (stereo not given),25.6%
26,CC(C)(C)NC(=O)CN1CCNCC1,-30%
27,CCc1nccn1-c1cncc(C2CCCN2CC(=O)N2CCCC2)n1 (stereo not given),4.08%

row,Compound,INHIBITION
1,Cc1ccc(NC(=O)Cn2ccc3c(=O)n(C)ccc32)cc1F,11.9%
2,Cc1ccc(-c2nc(CN3CCCC3Cn3cncn3)cs2)o1 (stereo not given),-15.5%
3,CC(=O)NS(=O)(=O)c1ccc(F)cc1C(F)(F)F,35%
4,COc1ccc(CN2C[C@@H]3CN(Cc4ccncc4)C[C@@H]3C2=O)cc1,-2.35%
5,COc1ccnc(NC2CCN(CC(=O)Nc3ccccc3)CC2)n1,60.8%
6,N[C@@H](Cc1ccccc1)c1nnc(S(=O)(=O)Cc2cccc(Cl)c2)o1,-3.73%
7,Cn1cc(CN(Cc2ccccn2)Cc2ccccc2Cl)cn1,-10.4%
8,Cc1cccc(OCCNC(=O)CN2CCc3cncnc3C2)c1,22.3%
9,COc1ccc2cnn(CC(=O)NC3CCCC3)c(=O)c2c1OC,40.5%
10,O=C(NCC1CCC2(CC1)OCCO2)c1cccc(-n2cccn2)c1,30.2%
11,CN(Cc1cncnc1)[C@H]1CN(C(=O)c2ccc[nH]2)[C@@H]2CCCO[C@@H]21,58.4%
12,COc1ccc(C)cc1-n1cnnc1C1CCOCC1,13.5%
13,CCn1[nH]c(C)c2c(C(F)(F)F)cc(=O)nc1-2,31.7%
14,CS(=O)(=O)NC1CCN(C(=O)NCc2cccnc2)CC1,59%
15,COCc1nc(N2CCC(CCO)CC2)c2cnn(C)c2n1,14.3%
16,CN(C)CCO[C@H]1CN(CC2CC2)[C@@H]2CCCO[C@H]12,25.8%
17,CC(NC(N)=O)C(=O)NCc1ccc(Br)c(F)c1 (stereo not given),-31.1%
18,CCN(CC)S(=O)(=O)CC(=O)N1CCc2ccc(F)cc21,67.4%
19,C[C@@H]1CN(C2(C(=O)N3CCOCC3)Cc3ccccc3C2)C[C@H](C)O1,21%
20,COC(=O)CNC(=O)c1ccn(-c2ccc(Cl)c(Cl)c2)n1,51.6%
21,CC(C)c1cc(C(=O)N2CCN(CC3CC3)[C@@H]3CS(=O)(=O)C[C@@H]32)on1,42.1%
22,CC(C)c1nccn1CCC(=O)N1CCCCC1c1ccn[nH]1 (stereo not given),30.95%
23,COCCn1cnc2ccc(NC(=O)C(C)C)cc2c1=O,39.2%
24,Cc1cccn2c(CC(=O)N3CCC(Oc4ncccn4)CC3)cnc12,-30.3%
25,COCC1c2c(cnn2CC2CCOCC2)CCN1Cc1ccoc1 (stereo not given),14.4%
26,CC(C)(CO)Nc1cc(-c2ccccc2)ncn1,29.3%
27,CN(Cc1nccs1)C1CCN(c2cccc(-c3cscn3)c2)CC1,63.6%

row,Compound,INHIBITION
1,Clc1cncc(NCc2cccc(COC3CCOCC3)c2)n1,-16.8%
2,CCN(CCCc1ccccc1C)S(C)(=O)=O,14.1%
3,CCC(=O)N1CCC(NCc2cc(C(F)(F)F)ccc2Cl)C1 (stereo not given),42.6%
4,O=C1COC2(CCN(C(=O)c3ccco3)CC2)CN1Cc1cccnc1,43.2%
5,CC(C)(C)c1n[nH]cc1CNCC1CCN(CC(F)(F)F)C1 (stereo not given),-35.2%
6,CN1CCCC(c2cncc(-c3cccc(C(F)(F)F)c3)n2)C1 (stereo not given),66.6%
7,O=C(NCCC(=O)N1CCCc2ccccc21)c1ccc(F)cc1F,11.6%
8,CNC(=O)NC(=O)CCSCc1cc(F)cc2cccnc12,11.5%
9,CCCC(=O)Nc1cc2c(cc1OC)NC(=O)CC2c1ccc(CC)o1 (stereo not given),49.6%
10,Cc1ccc(-c2ncc(C(=O)NCCNC(=O)C(C)C)s2)c(C)c1,-10.9%
11,CCn1nnc2c1C(COC)CN(Cc1ccco1)C2 (stereo not given),-30.1%
12,O=C(Nc1ccccn1)c1nc(N2CCCC2)ncc1Cl,-4.48%
13,CC(C)CN1CC2(CCN(C(=O)C3CSC(C)(C)C(=O)N3)CC2)CC1=O (stereo not given),12%
14,CC(c1ccc(Cl)cc1)N1CCN(CCNS(C)(=O)=O)CC1 (stereo not given),53.5%
15,CCN1CCC(CC(=O)N[C@H](C(=O)O)c2cccc(F)c2F)CC1,-2.39%
16,COCC(=O)N1CCCCC1c1ccnc(Nc2ncc(C)s2)n1 (stereo not given),48.4%
17,CCOc1ncnc2c1CCN(S(=O)(=O)CC)CC2,30.5%
18,Cn1c(C(=O)N(CC(N)=O)C2CCCC2)cc(Cl)c1Cl,-25.6%
19,CCOc1ccccc1OC1CCN(C(=O)c2cnns2)CC1,44.1%
20,Cc1cc(C)n(-c2ccc(N3CCC(O)CC3)nc2)n1,50.5%
21,COc1ccccc1CNCCc1cccc(C(N)=O)c1,2.22%
22,CCc1nc(CNc2cc(Cl)ccc2OCC2CCCO2)no1 (stereo not given),93.1%
23,O=C(CCc1nc(C2CC2)no1)c1ccc(F)c(F)c1,-2.43%
24,CCCc1nc(CN(CC)C(=O)c2ccc3[nH]cnc3c2)no1,30.1%
25,COC1COC2(CCN(Cc3cccc(C#N)c3)CC2)C1 (stereo not given),-23.8%
26,O=C(CCc1ccc2c(c1)OCO2)N1CCCCC1Cn1cccn1 (stereo not given),-0.219%
27,CCc1nc(CN(C)C2CCN(CCC(=O)N3CCCCC3)C2)no1 (stereo not given),36.1%

row,Compound,INHIBITION
1,Cc1cc(O)nc(C2CN(CC3(O)CCOCC3)CCO2)n1 (stereo not given),-34.6%
2,Fc1cccc(N2CCCC3(CN(Cc4ccncc4)CCO3)C2)c1 (stereo not given),81.3%
3,CCOc1cc(NC(=O)N2CCOC3(CCC3)C2)ccc1C,2.45%
4,Fc1ccc2[nH]c(C3CCCN3Cc3c[nH]cn3)nc2c1 (stereo not given),42.6%
5,Cn1c(CN2CCOCC2)cc(=O)c(O)c1CN1CCCC1,6.12%
6,CN(C)CCOCc1ncn2c1CN(c1ncc(F)cn1)CCC2,23.3%
7,CNc1ncc(CN(C)C(=O)c2cccc(Cn3cccn3)c2)cn1,18.5%
8,CCN1CC2(CCOCC2)c2cc(NS(=O)(=O)CC)ccc21,38.5%
9,Cc1cc(C(F)(F)F)nn1CCCNC(=O)C1CCN(S(C)(=O)=O)CC1,0.87%
10,Cc1cnn(CC2CCCN2C(=O)c2cccnc2-n2cncn2)c1 (stereo not given),31.9%
11,c1cc(OCc2ccc3c(c2)OCCO3)ccc1CNC1CC1,25.3%
12,CN(C)c1cc(CNC(=O)c2cccc(F)c2)ccn1,24%
13,NC(=O)CC1CCN(C(=O)CCOc2ccc(Cl)cc2)CC1,23.2%
14,Cc1cc(C(=O)N2CCCC2c2noc(C(C)C)n2)c(C)o1 (stereo not given),4.52%
15,O=C([C@H]1C[C@H]2OCC[C@H]2N(CC2CCOCC2)C1)N1CCCC1,76.3%
16,CC(C)n1ccnc1C1CCCN(c2ccnc3ccccc23)C1 (stereo not given),71.3%
17,COc1ccccc1OCCCN1CCNC1=O,12.9%
18,CCn1nc(C)c(C(C)NC(=O)c2cnc(N(C)C)nc2C)c1C (stereo not given),10.3%
19,OC(CN(Cc1ccccc1)Cc1ccon1)c1cccs1 (stereo not given),70.1%
20,COCC1CC2(CCN(c3ccc(C)nn3)CC2)CN1C(C)C (stereo not given),16.8%
21,CCCc1nnc2sc(C3CCN(C4CCN(C)CC4)CC3)nn12,44.8%
22,Cc1nn(C)cc1-c1ccnc(N(C)Cc2noc(C(C)C)n2)n1,-147%
23,CC(C)c1nc(C2CCCN(C(=O)c3ccc4c(c3)COC4)C2)no1 (stereo not given),1.75%
24,CCc1noc(CN(CC)C(=O)CC2C(=O)NCCN2CC=C(C)C)n1 (stereo not given),16.9%
